# Data as given in PubChem BioAssay (NCATS).
# Records with an inconclusive call do not appear. The source made the active and inactive calls. Calls come from the whole dose curve; as a rule, active = well fitted inhibition curve with a large enough effect; inconclusive = small, poorly fitted or top-dose-only effect; inactive = flat fitted curve, though single readings scatter.
# Test system: WaGa
# Assay: qHTS assay to identify novel small-molecules to repurpose for Merkel cell carcinoma treatment (AID 1296009); note: nearly all actives have a fitted effect of over 60% in size
# Conditions: MCC and control cell lines, CellTiter-Glo viability, 72 h; series mostly up to 46 µM; activity change, negative = cytotoxicity: at the top concentration
# Summary of the method: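 CellTiter-Glo luminescence after 72 hr compound exposure at 37 degree celsius gave cell viability. Libraries NPC and MIPE were run as 8- and 11-point dose responses; RLUs normalized to DMSO (negative) and no-cell (cytotoxicity) controls.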
# % is set by controls: 0 for no effect and ±100 for the full control effect; potency is the fitted concentration of half-maximal effect.
Structure (SMILES),Potency,"activity change, negative = cytotoxicity"
OC1(c2ccc(Cl)c(C(F)(F)F)c2)CCN(CCCC(c2ccc(F)cc2)c2ccc(F)cc2)CC1,15 µM (active),
CC[C@@H]([C@H](C)O)n1ncn(-c2ccc(N3CCN(c4ccc(OC[C@@H]5CO[C@@](Cn6cncn6)(c6ccc(F)cc6F)C5)cc4)CC3)cc2)c1=O,,-22.3% (inactive)
CCOC(=O)N1CCC(Nc2ccc(Cl)cc2N)CC1,,-28.6% (inactive)
O=C(CCC1CCN(Cc2ccccc2)CC1)c1ccc2c(c1)NCCCC2,,-14.4% (inactive)
CC(C)(C)c1ccc(O)c(O)c1,10.9 µM (active),
CC(=O)O[C@@H]1C(=O)O[C@@H]2[C@H]1OC(=O)[C@@H]2OC(C)=O,,-11.9% (inactive)
CN(CC1(C)CCCO1)S(=O)(=O)c1ccc(Cl)c(S(N)(=O)=O)c1 (stereo not drawn),,5.89% (inactive)
O=C(Nc1ccc(Cl)cc1)Nc1ccc(Cl)c(C(F)(F)F)c1,26.6 µM (active),
O=C1NCCN1CCN1CCC(c2cn(-c3ccc(F)cc3)c3ccc(Cl)cc23)CC1,10.6 µM (active),
CCOC(=O)C1=C(C)NC(C)=C(C(=O)OCC)C1c1ccccc1/C=C/C(=O)OC(C)(C)C,23.7 µM (active),
Nc1ccc2cc3ccc(N)cc3nc2c1,2.66 µM (active),
CC(C)=CCC/C(C)=C/CC/C(C)=C/C(=O)OCC(=O)[C@@]1(O)CC[C@H]2[C@@H]3CCC4=CC(=O)C=C[C@]4(C)[C@H]3[C@@H](O)C[C@@]21C,,5.38% (inactive)
COc1c(C)c2c(c(O)c1C/C=C(\C)CCC(=O)OCCN1CCOCC1)C(=O)OC2,,-81.5% (inactive)
CCOC(=O)[C@H](CCc1ccccc1)N[C@@H](C)C(=O)N(CC(=O)O)C1Cc2ccccc2C1,,11.7% (inactive)
O=C(Nc1ccc(Cl)cc1)Nc1ccc(Cl)c(Cl)c1,21.1 µM (active),
CCCCNc1ccc(C(=O)OCCN(CC)CC)cc1,,11.3% (inactive)
Cc1cc(C(C)(C)C)c(O)c(C(C)(C)C)c1,,7.42% (inactive)
CC(CC1c2ccccc2CCc2ccccc21)CN(C)C (stereo not drawn),,-7.68% (inactive)
CC(=O)[C@@]1(O)CC[C@H]2[C@@H]3C[C@H](C)C4=CC(=O)CC[C@]4(C)[C@H]3CC[C@@]21C,,-11.8% (inactive)
CCN(CC)CCOc1ccc(/C(=C(\Cl)c2ccccc2)c2ccccc2)cc1,26.6 µM (active),
CCC1(c2cnc[nH]2)Cc2ccccc2C1,,2.5% (inactive)
CC(C)OC(=O)c1cc2c(OCC(O)CNC(C)(C)C)cccc2[nH]1 (stereo not drawn),,-26.4% (inactive)
CC(C)C[C@H](NC(=O)CNC(=O)[C@H](Cc1ccc(O)cc1)NC(=O)[C@H](CO)NC(=O)[C@H](Cc1c[nH]c2ccccc12)NC(=O)[C@H](Cc1cnc[nH]1)NC(=O)[C@@H]1CCC(=O)N1)C(=O)N[C@@H](CCCN=C(N)N)C(=O)N1CCC[C@H]1C(=O)NCC(N)=O (stereo in doubt),,13.2% (inactive)
